Laboratory results published in PubChem BioAssay (Tox21).
Several values for one entry are separate records, joined by “and”; a condition that tells them apart may be missing. Equal entries are not always repeated. Inconclusive results are not listed. A structure can be active in one record and inactive in another. Activity calls are given as the source filed them. Calls follow the shape of the dose curve; as a rule, active = well fitted curve in the direction sought with a large enough effect in the repeat runs; inconclusive = weak or mixed curves; inactive = no such curve, though single readings can be large; an effect the other way counts as inactive or inconclusive.

Columns and labels:
[1] = qHTS RealTime-Glo MT Cell Viability Assay in HepG2 cells - 40 hour (AID 1224870); also: nearly all actives have a fitted effect of over 50% in size
Outline: (§1)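 Real-time viability: cells seeded at 600 per well together with NanoLuc and cell-permeant prosubstrate, compounds added after 5 h incubation. Luminescence tracked at 0, 8, 16, 24, 32 and 40 h of exposure.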

[2] = A CellTox Green Cytotoxicity Assay to monitor cytotoxicity in HEK293 cells - 40 hour (AID 1224871); also: nearly all actives have a fitted effect of over 45% in size
Outline: (§2)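 Cytotoxicity was tracked continuously in HEK293 cells by a DNA-binding dye excluded from viable cells. Compounds were transferred in DMSO 5 h after seeding; fluorescence was recorded at intervals up to 40 h.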

[3] = qHTS RealTime-Glo MT Cell Viability Assay in HEK293 cells - 16 hour (AID 1224872); also: nearly all actives have a fitted effect of over 50% in size
Outline: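 HEK293 cells seeded with NanoLuc/prosubstrate reagent, rested 5 h at 37 C, then dosed and kept at 37 C up to 40 h. Nonlytic real-time luminescence from viable cells read at 0, 8, 16, 24, 32 and 40 h.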

[4] = qHTS RealTime-Glo MT Cell Viability Assay in HepG2 cells - 8 hour (AID 1224873); also: nearly all actives have a fitted effect of over 55% in size
Outline: as §1

[5] = qHTS RealTime-Glo MT Cell Viability Assay in HEK293 cells - 40 hour (AID 1224874); conditions: RealTime-Glo luminescence; max response: stronger effect = lower value; also: nearly all actives have a fitted effect of over 50% in size
Outline: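 Nonlytic bioluminescent viability monitoring. HEK293 at 600 cells/well with reagent; 5 h settle; compound transfer by pintool; plates held at 37 C and read at set time points.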

[6] = A CellTox Green Cytotoxicity Assay to monitor cytotoxicity in HEK293 cells - 24 hour (AID 1224875); also: nearly all actives have a fitted effect of over 45% in size
Outline: as §2

[7] = A CellTox Green Cytotoxicity Assay to monitor cytotoxicity in HepG2 cells - 16 hour (AID 1224876); also: nearly all actives have a fitted effect of over 45% in size
Outline: (§3)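 Real-time, homogeneous cytotoxicity readout: dead-cell DNA staining by CellTox Green in HepG2 monolayers, fluorescence measured at timed intervals up to 40 h of continuous compound exposure.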

[8] = qHTS RealTime-Glo MT Cell Viability Assay in HepG2 cells - 32 hour (AID 1224877); also: nearly all actives have a fitted effect of over 55% in size
Outline: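 HepG2 cells (600/well) were dispensed with RealTime-Glo reagents, incubated 5 h at 37 °C, then treated with compounds in DMSO for up to 40 h. Nonlytic NanoLuc luminescence reflecting viable cells was read at each stated time point.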

[9] = A CellTox Green Cytotoxicity Assay to monitor cytotoxicity in HepG2 cells - 24 hour (AID 1224878); also: nearly all actives have a fitted effect of over 45% in size
Outline: as §3

[10] = A CellTox Green Cytotoxicity Assay to monitor cytotoxicity in HepG2 cells - 40 hour (AID 1224879); also: nearly all actives have a fitted effect of over 40% in size
Outline: as §3
% is scaled to controls: 0 for no effect and ±100 for the full control effect; potency is read from the fitted curve at half-maximal effect.

C=C/C(C)=C/C/C=C(\C)CCC=C(C)C
inactive: Potency [1] | Potency [2] | Potency [3] | Potency [4] | max response [5] -7.52% | Potency [6] | Potency [7] | Potency [8] | Potency [9] | Potency [10]

CN1C(C(=O)Nc2ccccn2)=C(O)c2sccc2S1(=O)=O
inactive: Potency [1] | Potency [2] | Potency [3] | Potency [4] | max response [5] 6.41% | Potency [6] | Potency [7] | Potency [8] | Potency [9] | Potency [10]

O=C(O)CCCCCCCCCCCBr
inactive: Potency [1] | Potency [2] | Potency [3] | Potency [4] | max response [5] -7.89% | Potency [6] | Potency [7] | Potency [8] | Potency [9] | Potency [10]

CCOC(=O)/C=C/C(=O)OCC
inactive: Potency [1] | Potency [2] | Potency [3] | Potency [4] | max response [5] 11.5% | Potency [6] | Potency [7] | Potency [8] | Potency [9] | Potency [10]

CCC(C)COC(C)=O (centres undefined)
inactive: Potency [1] | Potency [2] | Potency [3] | Potency [4] | max response [5] 12% | Potency [6] | Potency [7] | Potency [8] | Potency [9] | Potency [10]

CC1=C(Br)C(=O)C(Br)=C/C1=C(/c1ccccc1S(=O)(=O)O)c1cc(Br)c(O)c(Br)c1C
inactive: Potency [1] | Potency [2] | Potency [3] | Potency [4] | max response [5] 1.66% | Potency [6] | Potency [7] | Potency [8] | Potency [9] | Potency [10]

COc1ccccc1Oc1c(NS(=O)(=O)c2ccc(C(C)(C)C)cc2)nc(-c2ncccn2)nc1OCCO
inactive: Potency [1] | Potency [2] | Potency [3] | Potency [4] | max response [5] -19.3% | Potency [6] | Potency [7] | Potency [8] | Potency [9] | Potency [10]

O=C(OC(=O)c1ccccc1)c1ccccc1
inactive: Potency [1] | Potency [2] | Potency [3] | Potency [4] | max response [5] 6.21% | Potency [6] | Potency [7] | Potency [8] | Potency [9] | Potency [10]

Cc1ccccc1S
inactive: Potency [1] | Potency [2] | Potency [3] | Potency [4] | max response [5] -6.46% | Potency [6] | Potency [7] | Potency [8] | Potency [9] | Potency [10]

CCCCCCCCCCCCCCN(CCO)CCO
active: Potency [1] 17.4 µM | Potency [2] 38.9 µM | Potency [3] 49 µM | Potency [4] 54.9 µM | Potency [5] 19.5 µM | Potency [6] 43.6 µM | Potency [7] 49 µM | Potency [8] 19.5 µM | Potency [9] 24.5 µM | Potency [10] 13.8 µM

c1ccc(C[n+]2cccc3ccccc32)cc1
inactive: Potency [1] | Potency [2] | Potency [3] | Potency [4] | max response [5] -28.8% | Potency [6] | Potency [7] | Potency [8] | Potency [9] | Potency [10]

O=C(CCCN1CC=C(n2c(=O)[nH]c3ccccc32)CC1)c1ccc(F)cc1
active: Potency [3] 9.52 µM | Potency [5] 9.52 µM
inactive: Potency [1] | Potency [2] | Potency [4] | Potency [6] | Potency [7] | Potency [8] | Potency [10]

CCC=CC#N
inactive: Potency [1] | Potency [2] | Potency [3] | Potency [4] | max response [5] 10.8% | Potency [6] | Potency [7] | Potency [8] | Potency [9] | Potency [10]

CC(C)COCC(CN(Cc1ccccc1)c1ccccc1)N1CCCC1 (centres undefined)
active: Potency [1] 23.9 µM | Potency [2] 21.3 µM | Potency [3] 8.49 µM | Potency [4] 23.9 µM | Potency [5] 10.7 µM | Potency [6] 23.9 µM | Potency [7] 21.3 µM | Potency [8] 21.3 µM | Potency [9] 23.9 µM | Potency [10] 19 µM

NNC(=O)CP(=O)(c1ccccc1)c1ccccc1
inactive: Potency [1] | Potency [2] | Potency [3] | Potency [4] | max response [5] -3.49% | Potency [6] | Potency [7] | Potency [8] | Potency [9] | Potency [10]

O=C(/C=C/c1ccccc1)OCCc1ccccc1
inactive: Potency [1] | Potency [2] | Potency [3] | Potency [4] | max response [5] -0.613% | Potency [6] | Potency [7] | Potency [8] | Potency [9] | Potency [10]

COc1cc(C(=O)NCCCCCC(=O)O)cc(OC)c1OC
inactive: Potency [1] | Potency [2] | Potency [3] | Potency [4] | max response [5] 1.12% | Potency [6] | Potency [7] | Potency [8] | Potency [9] | Potency [10]

CCCCN(CCN(CCCC)C(=O)N1CCOCC1)C(=O)N1CCOCC1
inactive: Potency [1] | Potency [2] | Potency [3] | Potency [4] | max response [5] -14% | Potency [6] | Potency [7] | Potency [8] | Potency [9] | Potency [10]

C[C@]12CC[C@@H]3c4ccc(O)cc4CC[C@H]3[C@@H]1CC[C@@H]2OC(=O)CCC1CCCC1
49 µM (active) and inactive: Potency [4]
inactive: Potency [1]
active: Potency [2] 54.9 µM | Potency [3] 49 µM | Potency [5] 43.6 µM | Potency [6] 54.9 µM | Potency [7] 49 µM and 19 µM | Potency [9] 49 µM and 23.9 µM | Potency [10] 54.9 µM and 26.8 µM
54.9 µM (active) and inactive: Potency [8]

O=C1CCCCCCCCCCOCCCCO1
active: Potency [2] 49 µM | Potency [6] 49 µM
inactive: Potency [1] | Potency [3] | Potency [4] | max response [5] -14.4% | Potency [7] | Potency [8] | Potency [9] | Potency [10]

C[C@]1(Cn2ccnn2)[C@H](C(=O)O)N2C(=O)C[C@H]2S1(=O)=O
inactive: Potency [1] | Potency [2] | Potency [3] | Potency [4] | max response [5] 2.48% | Potency [6] | Potency [7] | Potency [8] | Potency [9] | Potency [10]

O=c1[nH]ncc2ccccc12
inactive: Potency [1] | Potency [2] | Potency [3] | Potency [4] | max response [5] 6.19% | Potency [6] | Potency [7] | Potency [8] | Potency [9] | Potency [10]
